The values below come from PubChem BioAssay (NCATS).

Records with an inconclusive call do not appear. Where a call stands in place of a potency, no number is given. Unmarked numbers belong to inactive results. Activity calls are given as the source filed them. Calls come from the whole dose curve; as a rule, active = well fitted curve in the direction sought with a large enough effect; inconclusive = small, poorly fitted or top-dose-only effect, or another doubt; inactive = no such curve, though single readings can be large; an effect the other way counts as inactive or inconclusive.

A short description of test [1]: P-glycoprotein substrates identified in KB-8-5-11 adenocarcinoma cell line, qHTS therapeutic library screen (AID 1346987). For activity change, negative = cytotoxicity: series mostly up to about 44 µM. Note: nearly all actives have a fitted effect of over 65% in size. Note: potency is the fitted concentration of half-maximal effect. Put shortly: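 Human cervical adenocarcinoma KB-8-5-11 cells, selected in colchicine to over-express P-gp and assayed without it, were exposed for 72 h to titrated compounds. An ATP-based luminescent viability signal gave AC50.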
Test [2] deals with Zika virus NS2B-NS3 protease (linked construct). Put plainly: Primary screen NINDS Rhodamine qHTS for Zika virus inhibitors (AID 1347160). Note: nearly all actives have a fitted effect of over 55% in size. Put shortly: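 Rhodamine110-peptide cleavage (1.5 µM substrate) by 25 nM linked NS2B-NS3 enzyme at pH 8.0 (Tris, Tween 20), after 15 min RT preincubation with compounds; 15-min fluorescence change normalized to controls and Hill-fitted.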

Regarding `CC(C)(C)NS(=O)(=O)c1ccc(-c2ccc3[nH]nc(N)c3c2)cc1`, the Potency entry in test [1] and in test [2] was “inactive” throughout.

In the case of `CC1=C(CCC(C)O[C@@H]2O[C@H](CO)[C@@H](O)[C@H](O)[C@H]2O)C(C)(C)CC(O)C1` (some centres not stated), the Potency result in test [1] and in test [2] was “inactive” each time.

On to `C[C@@H]1O[C@@H](O[C@H]2[C@H](O)[C@@H](O)[C@H](OC(=O)[C@]34CCC(C)(C)C[C@H]3C3=CCC5[C@@]6(C)CC[C@H](O[C@@H]7O[C@H](C(=O)O)[C@@H](O)[C@H](O)[C@H]7O)C(C)(C)C6CC[C@@]5(C)[C@]3(C)CC4)O[C@@H]2CO)[C@H](O)[C@H](O)[C@H]1O` (some centres not stated), for which the outcome in test [1] was “inactive [at 9.29 µM]”. For the same compound, the Potency result in test [2] is “inactive”.

Consider `N#Cc1cc(-c2n[nH]c(-c3ccncc3)n2)ccn1`, for which the Potency entry in test [1] and in test [2] was “inactive” in each case.

With `CCC(C)/C=C(C)/C=C/C1=CC2=C(Cl)C(=O)C(C)(OC(C)=O)C(=O)C2=CN1C(CCCN=C(N)N)C(=O)O` (configuration not stated), the Potency result in test [1] and in test [2] was “inactive” in each case.

`CC1(C)CCC[C@]2(C)C1CC=C(CO)[C@H]2CC/C(=C/CO)CO` (some centres not stated): the Potency entry in test [1] and in test [2] was “inactive” throughout.

On to `CC(=O)OC1C(O)C(C)(O)C(/C=C/C(=O)O)C2(C)CCCC(C)(C)C12` (configuration not stated), for which the Potency entry in test [1] and in test [2] was “inactive” throughout.

In the case of `C=C1C[C@@]2(O)O[C@@]3(C[C@H]2C(C)C)[C@@H](C)CC[C@@H]13`, the Potency result in test [1] and in test [2] was “inactive” in each case.

As to `CC(=O)Nc1cccc2c1c(Sc1ccc(Cl)cc1)c(C)n2CC(=O)O`, the Potency entry in test [1] and in test [2] was “inactive” in each case.

On to `COc1c(C)c(OCC=C(C)C)cc2c1COC2=O`, for which the Potency entry in test [1] and in test [2] was “inactive” in each case.

For the compound `CC(=O)OC1C(O)/C(C)=C\C2C(OC(=O)c3ccccc3)C(C)CC2(OC(C)=O)C(OC(C)=O)C(C)/C=C/C(C)(C)C1OC(C)=O` (configuration not stated), the Potency result in test [1] and in test [2] was “inactive” throughout.

In the case of `O=C(/C=C/c1ccc(O)c(O)c1)OC[C@H]1O[C@@H](OC2CCCCC2O)[C@H](O)[C@@H](O)[C@@H]1O` (some centres not stated), the Potency entry in test [1] and in test [2] was “inactive” throughout.

For `C[C@@H]1O[C@@H](OC2C(O[C@H]3[C@H](O[C@H]4CC[C@@]5(C)C(CC[C@]6(C)C5CC=C5C7CC(C)(C)CC(O)[C@]7(C)CC[C@]56C)C4(C)C)O[C@H](C(=O)O)[C@@H](O)[C@@H]3O)OC(CO)C(O)C2O)[C@H](O)[C@H](O)[C@H]1O` (some centres not stated), the activity change, negative = cytotoxicity in test [1] was 3.3% [at 9.29 µM]. The Potency result in test [2] was “inactive”.

With `CC1=C[C@H]2[C@@H](CC1=O)[C@H](C)C[C@H](O)[C@H]2C(C)C`, the Potency result in test [1] and in test [2] was “inactive” in each case.

As for `CC1(C)CC[C@]2(C(=O)O[C@@H]3O[C@H](CO)[C@@H](O)[C@H](O)[C@H]3O)CC[C@]3(C)C(=CCC4[C@@]5(C)C[C@@H](O)[C@H](O)[C@@](C)(CO)C5[C@H](O)C[C@]43C)C2C1` (some centres not stated), the Potency result in test [1] and in test [2] was “inactive” each time.

As to `C=C(C(=O)O)C1CC(OC(=O)CC(C)CC)C2(C)CCCC(=C)C2C1` (configuration not stated), the Potency entry in test [1] and in test [2] was “inactive” each time.

Consider `C[C@@H]1O[C@@H](O[C@H]2[C@@H]3C=CO[C@@H](O[C@@H]4O[C@H](CO)[C@@H](O)[C@H](O)[C@H]4O)[C@@H]3[C@@]3(CO)O[C@@H]23)[C@H](OC(=O)/C=C/c2ccc(O)cc2)[C@H](O)[C@H]1O`, for which the Potency result in test [1] and in test [2] was “inactive” throughout.

For the compound `C=CC(C)(O)CCC1C(C)(O)CCC2C(C)(C)CCCC21C` (configuration not stated), the Potency entry in test [1] and in test [2] was “inactive” in each case.

As for `C=C1C(=O)O[C@@H]2/C=C(\C)CC/C=C(\C(=O)O[C@@H]3O[C@H](CO)[C@@H](O)[C@H](O)[C@H]3O)CC[C@@H]12`, the Potency result in test [1] and in test [2] was “inactive” in each case.

With `CC(C)c1ccc2c(c1)C(O)CC1C(C)(C(=O)O)CCCC21C` (configuration not stated), the Potency result in test [1] and in test [2] was “inactive” each time.

Take `CC(NC(=O)c1ccccc1N)C(=O)O` (configuration not stated): the Potency result in test [1] and in test [2] was “inactive” in each case.

As to `CC(O)C(=O)/C=C/C=C/C(=O)OC1C=C2COC(=O)C2(O)C2(C)CCCC(C)(C)C12` (configuration not stated), the Potency entry in test [1] and in test [2] was “inactive” each time.

In the case of `Cc1ncc(NC(=O)c2ccc(CN3CCN(C)CC3)c(C(F)(F)F)c2)cc1Nc1nccc(-c2cccnc2)n1`, the Potency entry in test [1] and in test [2] was “inactive” in each case.

For the compound `FC(F)(F)c1nnc2c(Sc3ccccc3)nc3ccc(Cl)cc3n12`, in test [1], the Potency was 4.61 µM (active). Moreover, in test [2], the Potency result was “inactive”.

For `COC(=O)[C@]1(C)CCC[C@@]2(C)[C@@H]3CC[C@@H]4C[C@@]3(CC[C@@H]21)C[C@H]4C(=O)O`, the Potency result in test [1] and in test [2] was “inactive” each time.

For the compound `CC1=CC(=O)CC(C)(C)C1/C=C/C(C)OC1OC(COC2OCC(O)C(O)C2O)C(O)C(O)C1O` (configuration not stated), the Potency entry in test [1] and in test [2] was “inactive” in each case.

Turning to `O=C(OCC1=C[C@@H](O)[C@@H]2C=CO[C@@H](O[C@@H]3O[C@H](CO)[C@@H](O)[C@H](O)[C@H]3O)[C@H]12)c1ccc(O)cc1`, the Potency result in test [1] and in test [2] was “inactive” in each case.

Turning to `COc1c2c(c(C)c3c1C(=O)OC3)OC1(C)CC(O)C34OC(OC)(CCC3(C)C1C2)OC4(C)CO` (configuration not stated), the Potency result in test [1] and in test [2] was “inactive” in each case.

For the compound `CC(C)N(CCCNC(=O)Nc1ccc(C(C)(C)C)cc1)C[C@H]1O[C@@H](n2ccc3c(N)ncnc32)[C@H](O)[C@@H]1O`, the Potency result in test [1] and in test [2] was “inactive” in each case.

For the compound `C[C@H]1[C@H](C)C[C@@H](C(=O)O)C2CC[C@]3(C)C(=CC[C@@H]4[C@@]5(C)CC[C@H](O)C(C)(C)[C@@H]5CC[C@]43C)[C@@H]21` (some centres not stated), the Potency entry in test [1] and in test [2] was “inactive” in each case.

`O=C(Nc1cc(-c2ccccc2)nn1-c1ccccc1F)c1ccc([N+](=O)[O-])cc1`: the Potency entry in test [1] and in test [2] was “inactive” each time.
